Measurements published in article PMC7862700, “An all-to-all approach to the identification of sequence-specific readers for epigenetic DNA modifications on cytosine”.

What was measured:
Assay in all cases: DAPPL (digital affinity profiling via proximity ligation, sequencing); 10 mM Tris-HCl pH 7.5, 50 mM NaCl, 1 mM DTT, 4% glycerol, room temperature, 30 min; GST-TFs on glutathione beads, 16-mer random dsDNA library, 0.1% formaldehyde crosslink after washing; high values mean tight binding
[1] = molecular target: T1, FEV (Homo sapiens, UniProt Q99581 1-238); conditions: protein: recombinant; tags: N-terminal GST; dsDNA, one strand shown
T1 sequence: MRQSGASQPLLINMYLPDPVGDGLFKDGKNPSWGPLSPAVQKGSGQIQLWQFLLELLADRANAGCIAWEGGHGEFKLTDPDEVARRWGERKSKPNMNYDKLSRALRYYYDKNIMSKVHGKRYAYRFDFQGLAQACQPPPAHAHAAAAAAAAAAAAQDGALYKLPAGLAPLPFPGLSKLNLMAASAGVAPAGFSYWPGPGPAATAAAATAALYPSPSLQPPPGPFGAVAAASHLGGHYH
How it was run: (§1)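 Sequencing on an Illumina NextSeq500 followed washing, crosslinking with 0.1% formaldehyde, proximity ligation (BsaI/T4 ligase, 1 h, 37 °C) and PCR amplification of pools that had been incubated for 30 min at room temperature with 200 nmole of a random double-stranded 16-mer DNA library in Tris/NaCl/DTT/glycerol buffer. Each pool held DNA-barcoded human transcription factors, expressed in yeast as GST fusions and captured on glutathione beads, plus a tag-only sample. Binding signal is a hexamer's read frequency for a factor divided by its frequency in the tag-only sample.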

[2] = molecular target: ETV5 (Homo sapiens, UniProt P41161 1-510); conditions: protein: recombinant; tags: N-terminal GST; dsDNA, one strand shown
ETV5, sequence (P41161 whole entry): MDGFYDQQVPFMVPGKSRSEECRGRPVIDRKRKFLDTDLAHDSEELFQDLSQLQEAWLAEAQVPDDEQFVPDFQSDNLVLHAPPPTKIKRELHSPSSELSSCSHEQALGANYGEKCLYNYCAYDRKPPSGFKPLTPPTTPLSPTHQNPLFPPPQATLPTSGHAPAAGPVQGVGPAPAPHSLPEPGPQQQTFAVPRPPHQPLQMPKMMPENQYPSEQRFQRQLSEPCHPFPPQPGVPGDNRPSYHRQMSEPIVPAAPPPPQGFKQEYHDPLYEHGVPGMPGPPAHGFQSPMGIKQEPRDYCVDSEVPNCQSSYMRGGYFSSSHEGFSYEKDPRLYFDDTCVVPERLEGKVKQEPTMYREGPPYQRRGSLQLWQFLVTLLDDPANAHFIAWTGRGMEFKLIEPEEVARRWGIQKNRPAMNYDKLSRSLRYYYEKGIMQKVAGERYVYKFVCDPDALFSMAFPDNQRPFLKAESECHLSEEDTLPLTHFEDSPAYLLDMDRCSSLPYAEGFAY
How it was run: as §1

[3] = molecular target: HSF1 (Homo sapiens, UniProt Q00613 1-529); conditions: protein: recombinant; tags: N-terminal GST; chain copies: 3; dsDNA, one strand shown
HSF1, sequence (Q00613 whole entry): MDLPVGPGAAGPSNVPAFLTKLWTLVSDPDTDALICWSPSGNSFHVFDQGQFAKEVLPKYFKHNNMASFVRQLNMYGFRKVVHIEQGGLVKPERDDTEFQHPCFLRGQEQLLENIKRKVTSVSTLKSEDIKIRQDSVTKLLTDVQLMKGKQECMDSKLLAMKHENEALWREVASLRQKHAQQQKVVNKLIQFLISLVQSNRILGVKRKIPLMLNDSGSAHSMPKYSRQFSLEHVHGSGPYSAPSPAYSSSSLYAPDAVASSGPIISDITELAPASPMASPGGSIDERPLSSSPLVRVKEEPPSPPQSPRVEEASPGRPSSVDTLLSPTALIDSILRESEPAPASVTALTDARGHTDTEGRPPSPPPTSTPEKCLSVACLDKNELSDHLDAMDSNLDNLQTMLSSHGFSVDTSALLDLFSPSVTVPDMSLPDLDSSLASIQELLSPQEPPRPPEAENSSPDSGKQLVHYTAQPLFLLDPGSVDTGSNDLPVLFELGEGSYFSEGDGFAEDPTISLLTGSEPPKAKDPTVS
How it was run: as §1

[4] = molecular target: T2, SPIC (Homo sapiens, UniProt Q8N5J4 1-248); conditions: protein: recombinant; tags: N-terminal GST; dsDNA, one strand shown
T2 sequence: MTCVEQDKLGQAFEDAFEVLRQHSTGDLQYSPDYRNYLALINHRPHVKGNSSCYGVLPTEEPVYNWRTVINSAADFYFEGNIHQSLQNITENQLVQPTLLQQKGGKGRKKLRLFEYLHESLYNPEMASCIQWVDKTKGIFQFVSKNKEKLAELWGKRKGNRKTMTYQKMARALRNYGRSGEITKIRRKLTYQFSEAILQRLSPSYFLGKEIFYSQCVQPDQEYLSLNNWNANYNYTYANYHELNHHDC
How it was run: as §1

[5] = molecular target: ELF4 (Homo sapiens, UniProt Q99607 1-663); conditions: protein: recombinant; tags: N-terminal GST; dsDNA, one strand shown
ELF4, sequence (Q99607 whole entry): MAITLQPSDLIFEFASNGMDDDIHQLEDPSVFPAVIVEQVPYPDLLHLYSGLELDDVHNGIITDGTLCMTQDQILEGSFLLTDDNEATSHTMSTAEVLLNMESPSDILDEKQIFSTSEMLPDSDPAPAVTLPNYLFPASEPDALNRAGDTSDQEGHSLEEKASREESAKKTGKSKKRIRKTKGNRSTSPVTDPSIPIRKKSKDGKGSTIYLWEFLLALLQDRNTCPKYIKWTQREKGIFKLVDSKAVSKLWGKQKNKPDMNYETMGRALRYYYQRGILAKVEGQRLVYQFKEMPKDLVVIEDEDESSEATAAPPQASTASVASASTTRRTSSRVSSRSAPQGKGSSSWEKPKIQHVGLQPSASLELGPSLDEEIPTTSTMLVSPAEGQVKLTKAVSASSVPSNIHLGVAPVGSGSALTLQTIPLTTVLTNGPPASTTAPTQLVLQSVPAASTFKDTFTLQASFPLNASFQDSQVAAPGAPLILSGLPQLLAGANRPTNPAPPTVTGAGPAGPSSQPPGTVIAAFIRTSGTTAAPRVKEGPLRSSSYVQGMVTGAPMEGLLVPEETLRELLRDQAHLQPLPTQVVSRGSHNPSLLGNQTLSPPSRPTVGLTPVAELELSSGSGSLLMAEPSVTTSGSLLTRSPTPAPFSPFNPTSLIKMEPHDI
How it was run: as §1

[6] = molecular target: T3, ELK4 (Homo sapiens, UniProt P28324-2 1-405); conditions: protein: recombinant; tags: N-terminal GST; dsDNA, one strand shown
T3 sequence: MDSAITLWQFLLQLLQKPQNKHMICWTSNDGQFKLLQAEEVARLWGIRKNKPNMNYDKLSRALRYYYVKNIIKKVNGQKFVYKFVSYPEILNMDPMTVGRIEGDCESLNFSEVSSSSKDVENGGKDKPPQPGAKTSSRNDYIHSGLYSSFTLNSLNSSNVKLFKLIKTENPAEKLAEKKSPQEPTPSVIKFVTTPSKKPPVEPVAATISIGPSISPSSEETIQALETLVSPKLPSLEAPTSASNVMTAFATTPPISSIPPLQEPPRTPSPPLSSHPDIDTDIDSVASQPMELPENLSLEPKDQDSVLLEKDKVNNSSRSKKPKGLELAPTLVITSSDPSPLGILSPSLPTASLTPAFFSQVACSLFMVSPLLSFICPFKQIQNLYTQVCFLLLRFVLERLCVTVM
How it was run: as §1

[7] = molecular target: T4, ETV2 (Homo sapiens, UniProt O00321 1-342); conditions: protein: recombinant; tags: N-terminal GST; dsDNA, one strand shown
T4 sequence: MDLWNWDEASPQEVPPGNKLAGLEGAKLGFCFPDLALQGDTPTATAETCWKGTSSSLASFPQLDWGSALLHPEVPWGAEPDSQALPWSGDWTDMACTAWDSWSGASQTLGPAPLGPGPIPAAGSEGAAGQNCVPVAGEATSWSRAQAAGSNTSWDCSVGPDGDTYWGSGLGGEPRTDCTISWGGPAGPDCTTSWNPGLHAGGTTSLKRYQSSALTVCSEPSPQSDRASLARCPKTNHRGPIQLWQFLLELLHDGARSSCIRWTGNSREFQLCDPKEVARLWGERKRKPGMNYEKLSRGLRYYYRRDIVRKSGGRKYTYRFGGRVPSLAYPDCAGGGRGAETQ
How it was run: as §1

[8] = molecular target: T5, ELF3 (Homo sapiens, UniProt P78545 1-371); conditions: protein: recombinant; tags: N-terminal GST; dsDNA, one strand shown
T5 sequence: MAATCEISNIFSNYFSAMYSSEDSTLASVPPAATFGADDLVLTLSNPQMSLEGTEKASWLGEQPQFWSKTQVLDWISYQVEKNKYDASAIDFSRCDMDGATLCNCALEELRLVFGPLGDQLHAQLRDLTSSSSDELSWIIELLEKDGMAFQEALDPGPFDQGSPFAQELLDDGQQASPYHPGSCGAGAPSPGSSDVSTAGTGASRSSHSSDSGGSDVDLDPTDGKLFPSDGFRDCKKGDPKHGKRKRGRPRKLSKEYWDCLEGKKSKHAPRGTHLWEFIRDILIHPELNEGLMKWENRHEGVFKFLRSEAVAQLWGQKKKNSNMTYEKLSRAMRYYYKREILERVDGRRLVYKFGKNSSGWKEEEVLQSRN
How it was run: as §1

[9] = molecular target: CRX (Homo sapiens, UniProt O43186 1-299); conditions: protein: recombinant; tags: N-terminal GST; dsDNA, one strand shown
CRX, sequence (O43186 whole entry): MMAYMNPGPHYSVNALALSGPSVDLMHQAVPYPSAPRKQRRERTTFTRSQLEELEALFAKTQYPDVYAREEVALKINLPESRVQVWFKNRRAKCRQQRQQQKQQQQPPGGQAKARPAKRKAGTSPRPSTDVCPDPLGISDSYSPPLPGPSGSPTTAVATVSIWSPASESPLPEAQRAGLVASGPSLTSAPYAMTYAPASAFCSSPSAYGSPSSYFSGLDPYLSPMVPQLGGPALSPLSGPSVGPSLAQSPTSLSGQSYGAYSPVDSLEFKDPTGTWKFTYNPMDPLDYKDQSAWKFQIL
How it was run: as §1

[10] = molecular target: ETV1 (Homo sapiens, UniProt P50549 1-477); conditions: protein: recombinant; tags: N-terminal GST; dsDNA, one strand shown
ETV1, sequence (P50549 whole entry): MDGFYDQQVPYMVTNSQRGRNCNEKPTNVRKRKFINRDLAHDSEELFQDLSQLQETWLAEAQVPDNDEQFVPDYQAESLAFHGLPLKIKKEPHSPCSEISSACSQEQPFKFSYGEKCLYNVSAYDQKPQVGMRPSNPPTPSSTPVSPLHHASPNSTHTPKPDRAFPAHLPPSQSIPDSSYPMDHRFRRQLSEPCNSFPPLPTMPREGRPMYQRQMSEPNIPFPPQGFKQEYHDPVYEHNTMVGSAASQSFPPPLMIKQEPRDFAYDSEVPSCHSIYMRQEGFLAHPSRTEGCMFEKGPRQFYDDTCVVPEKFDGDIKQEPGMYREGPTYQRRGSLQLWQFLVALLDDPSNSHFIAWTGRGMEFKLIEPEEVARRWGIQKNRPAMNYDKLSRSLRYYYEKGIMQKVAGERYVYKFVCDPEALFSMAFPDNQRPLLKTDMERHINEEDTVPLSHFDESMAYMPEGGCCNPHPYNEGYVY
How it was run: as §1

[11] = molecular target: T6, ERF (Homo sapiens, UniProt P50548 1-548); conditions: protein: recombinant; tags: N-terminal GST; dsDNA, one strand shown
T6 sequence: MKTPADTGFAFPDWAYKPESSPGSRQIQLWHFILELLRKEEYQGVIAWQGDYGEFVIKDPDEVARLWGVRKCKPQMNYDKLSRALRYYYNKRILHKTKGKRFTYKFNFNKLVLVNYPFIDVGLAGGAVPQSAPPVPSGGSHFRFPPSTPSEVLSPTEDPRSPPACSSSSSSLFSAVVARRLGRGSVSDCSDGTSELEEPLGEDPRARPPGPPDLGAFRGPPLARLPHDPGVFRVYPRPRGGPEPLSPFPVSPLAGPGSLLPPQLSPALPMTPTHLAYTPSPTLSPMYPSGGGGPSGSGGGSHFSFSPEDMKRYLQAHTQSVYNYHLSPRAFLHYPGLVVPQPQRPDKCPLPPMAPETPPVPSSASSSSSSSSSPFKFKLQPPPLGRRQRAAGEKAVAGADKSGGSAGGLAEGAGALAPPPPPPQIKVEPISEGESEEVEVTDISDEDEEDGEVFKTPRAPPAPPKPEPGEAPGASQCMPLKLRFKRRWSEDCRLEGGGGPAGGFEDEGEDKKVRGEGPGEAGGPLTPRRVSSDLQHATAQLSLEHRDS
How it was run: as §1

[12] = molecular target: T7, ETS2 (Homo sapiens, UniProt P15036 1-469); conditions: protein: recombinant; tags: N-terminal GST; dsDNA, one strand shown
T7 sequence: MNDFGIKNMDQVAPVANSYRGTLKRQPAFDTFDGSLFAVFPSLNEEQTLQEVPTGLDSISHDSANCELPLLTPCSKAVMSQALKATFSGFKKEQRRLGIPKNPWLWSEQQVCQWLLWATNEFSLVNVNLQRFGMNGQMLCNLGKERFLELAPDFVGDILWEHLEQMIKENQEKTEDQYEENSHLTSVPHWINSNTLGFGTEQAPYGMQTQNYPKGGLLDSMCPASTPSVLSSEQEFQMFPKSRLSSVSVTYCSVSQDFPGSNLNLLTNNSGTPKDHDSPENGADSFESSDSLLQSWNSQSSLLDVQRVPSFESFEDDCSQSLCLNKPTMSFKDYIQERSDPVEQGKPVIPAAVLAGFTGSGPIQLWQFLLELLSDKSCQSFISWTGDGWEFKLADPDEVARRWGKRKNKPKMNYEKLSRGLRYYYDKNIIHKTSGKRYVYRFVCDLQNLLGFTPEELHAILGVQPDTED
How it was run: as §1

[13] = molecular target: T8, SPDEF (Homo sapiens, UniProt O95238 1-335); conditions: protein: recombinant; tags: N-terminal GST; dsDNA, one strand shown
T8 sequence: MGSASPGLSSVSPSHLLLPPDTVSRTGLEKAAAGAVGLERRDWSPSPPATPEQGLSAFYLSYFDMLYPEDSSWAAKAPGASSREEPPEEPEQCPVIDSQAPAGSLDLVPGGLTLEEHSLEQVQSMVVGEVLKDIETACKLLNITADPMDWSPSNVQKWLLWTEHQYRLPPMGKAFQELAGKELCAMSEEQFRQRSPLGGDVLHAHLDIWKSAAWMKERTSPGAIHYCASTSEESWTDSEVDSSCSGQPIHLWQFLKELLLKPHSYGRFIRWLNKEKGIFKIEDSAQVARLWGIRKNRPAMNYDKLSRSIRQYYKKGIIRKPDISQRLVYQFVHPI
How it was run: as §1

[14] = molecular target: T9, ETV7 (Homo sapiens, UniProt Q9Y603 1-341); conditions: protein: recombinant; tags: N-terminal GST; dsDNA, one strand shown
T9 sequence: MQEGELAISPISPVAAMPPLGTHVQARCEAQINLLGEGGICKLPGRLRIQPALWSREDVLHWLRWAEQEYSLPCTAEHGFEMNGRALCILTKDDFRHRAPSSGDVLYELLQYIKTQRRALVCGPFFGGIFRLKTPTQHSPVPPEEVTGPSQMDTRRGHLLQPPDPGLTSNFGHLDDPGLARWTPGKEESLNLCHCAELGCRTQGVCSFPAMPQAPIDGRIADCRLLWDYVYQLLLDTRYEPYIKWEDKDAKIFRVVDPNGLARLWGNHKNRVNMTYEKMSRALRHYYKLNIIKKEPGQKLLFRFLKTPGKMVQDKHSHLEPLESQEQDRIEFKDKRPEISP
How it was run: as §1

[15] = molecular target: T10, ELF5 (Homo sapiens, UniProt Q9UKW6-2 1-255); conditions: protein: recombinant; tags: N-terminal GST; dsDNA, one strand shown
T10 sequence: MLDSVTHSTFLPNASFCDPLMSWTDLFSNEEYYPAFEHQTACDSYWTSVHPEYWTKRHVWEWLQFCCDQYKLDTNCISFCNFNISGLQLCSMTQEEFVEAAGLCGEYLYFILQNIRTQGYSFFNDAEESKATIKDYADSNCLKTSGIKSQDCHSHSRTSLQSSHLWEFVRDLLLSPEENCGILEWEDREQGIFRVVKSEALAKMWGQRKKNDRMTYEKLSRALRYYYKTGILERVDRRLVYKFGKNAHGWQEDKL
How it was run: as §1

[16] = molecular target: T11, ETV3 (Homo sapiens, UniProt P41162-2 1-143); conditions: protein: recombinant; tags: N-terminal GST; dsDNA, one strand shown
T11 sequence: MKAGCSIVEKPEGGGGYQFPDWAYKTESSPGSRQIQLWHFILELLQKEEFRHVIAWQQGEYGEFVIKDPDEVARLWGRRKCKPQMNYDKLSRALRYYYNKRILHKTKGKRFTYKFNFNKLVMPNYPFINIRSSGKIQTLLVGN
How it was run: as §1

[17] = molecular target: ETV6 (Homo sapiens, UniProt P41212 1-452); conditions: protein: recombinant; tags: N-terminal GST; dsDNA, one strand shown
ETV6, sequence (P41212 whole entry): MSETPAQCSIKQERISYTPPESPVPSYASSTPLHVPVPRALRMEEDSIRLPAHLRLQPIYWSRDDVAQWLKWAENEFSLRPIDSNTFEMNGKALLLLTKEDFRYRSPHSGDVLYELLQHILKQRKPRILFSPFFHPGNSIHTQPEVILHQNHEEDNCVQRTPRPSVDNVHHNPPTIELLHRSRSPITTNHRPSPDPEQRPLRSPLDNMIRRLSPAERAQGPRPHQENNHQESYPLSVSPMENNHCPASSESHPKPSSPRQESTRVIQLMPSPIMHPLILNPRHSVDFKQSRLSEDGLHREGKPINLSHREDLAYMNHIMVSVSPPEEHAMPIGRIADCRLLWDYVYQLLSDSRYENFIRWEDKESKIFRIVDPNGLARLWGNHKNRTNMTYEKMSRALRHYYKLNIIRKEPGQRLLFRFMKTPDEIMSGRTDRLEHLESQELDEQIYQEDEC
How it was run: as §1

Q: For GGTTTA, which binding signal [1] is on record?
A: Its binding signal is 1.05 fold enrichment (6-mer frequency, TF over GST control).

Q: And the binding signal [2]?
A: Its binding signal is 1.06 fold enrichment (6-mer frequency, TF over GST control).

Q: What about the binding signal [3] of the same sequence?
A: The binding signal was 1.29 fold enrichment (6-mer frequency, TF over GST control).

Q: What about the binding signal [4] of the same sequence?
A: The binding signal was 1.13 fold enrichment (6-mer frequency, TF over GST control).

Q: What about the binding signal [5] of the same sequence?
A: The binding signal was 1.06 fold enrichment (6-mer frequency, TF over GST control).

Q: And the binding signal [6]?
A: The binding signal was 1.13 fold enrichment (6-mer frequency, TF over GST control).

Q: What about the binding signal [7] of the same sequence?
A: The binding signal was 1.15 fold enrichment (6-mer frequency, TF over GST control).

Q: What about the binding signal [8] of the same sequence?
A: Its binding signal is 1.13 fold enrichment (6-mer frequency, TF over GST control).

Q: What about the binding signal [9] of the same sequence?
A: Its binding signal is 1.66 fold enrichment (6-mer frequency, TF over GST control).

Q: And the binding signal [10]?
A: The binding signal was 1.05 fold enrichment (6-mer frequency, TF over GST control).

Q: And the binding signal [11]?
A: The binding signal was 1.11 fold enrichment (6-mer frequency, TF over GST control).

Q: And the binding signal [12]?
A: The binding signal was 1.02 fold enrichment (6-mer frequency, TF over GST control).

Q: What about the binding signal [13] of the same sequence?
A: The binding signal was 1.1 fold enrichment (6-mer frequency, TF over GST control).

Q: What about the binding signal [14] of the same sequence?
A: Its binding signal is 1.15 fold enrichment (6-mer frequency, TF over GST control).

Q: And the binding signal [15]?
A: The binding signal was 1.08 fold enrichment (6-mer frequency, TF over GST control).

Q: And the binding signal [16]?
A: The binding signal was 1.1 fold enrichment (6-mer frequency, TF over GST control).

Q: What about the binding signal [17] of the same sequence?
A: The binding signal was 1.07 fold enrichment (6-mer frequency, TF over GST control).
